In all, about 16,000 sequences were measured (“rpm ratio (pull-down/input)”: median about 0.5, highest 2% from about 5.5 on). The full list was thinned out, with the highest values kept by preference.
Target: T1, MBP-FoxP3dN (Mus musculus, UniProt Q99JB6 188-423)
T1 sequence: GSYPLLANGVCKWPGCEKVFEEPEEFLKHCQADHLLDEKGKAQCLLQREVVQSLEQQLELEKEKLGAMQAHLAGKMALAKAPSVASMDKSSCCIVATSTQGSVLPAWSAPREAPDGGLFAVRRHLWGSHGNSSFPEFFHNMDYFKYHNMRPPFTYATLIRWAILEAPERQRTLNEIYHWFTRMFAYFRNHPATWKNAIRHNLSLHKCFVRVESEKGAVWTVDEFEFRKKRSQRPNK
Assay: PD-seq (MBP pull-down with sequencing); 20 mM Tris-HCl pH 7.5, 100 mM NaCl, 1.5 mM MgCl2, 0.4 uM protein, 0.1 uM dsDNA library, 30 min, room temperature, amylose pull-down; high values mean tight binding
Details: protein: recombinant; tags: His6-MBP; chain copies: 2; dsDNA, one strand shown
Summary of the method: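 Binding is reads-per-million enrichment of pull-down over input, with replicates pooled. It comes from 30 min room-temperature incubation in Tris pH 7.5 buffer with NaCl and MgCl2 of 0.4 µM His6-MBP-tagged, N-terminally truncated mouse FoxP3 or FoxP1 fragment from E. coli with 0.1 µM Klenow-filled degenerate double-stranded DNA library, followed by amylose resin capture, three washes and Illumina sequencing of the released DNA.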

| Sequence | binding signal |
| --- | --- |
| GATGATTGTTCTCCCAGCTGATGAATTTGCCAACTCGAGTAAACAAATTTTCCTAATCTTTCTGTTCAAGCGCCATCTAC | 0.47 RPM ratio (pull-down/input) |
| GATGATTGTTCTCCCAGCTGATGAATTAATGAGATCGAGTAAACAAATTTTCCTAATCTTTCTGTTCAAGCGCCATCTAC | 0.246 RPM ratio (pull-down/input) |
| GATGATTGTTCTCCCAGCTGATGAATTGTCTTGCTCGAGTAAACAAATTTTCCTAATCTTTCTGTTCAAGCGCCATCTAC | 0.461 RPM ratio (pull-down/input) |
| GATGATTGTTCTCCCAGCTGATGAATTCTTGGGATCGAGTAAACAAATTTTCCTAATCTTTCTGTTCAAGCGCCATCTAC | 0.227 RPM ratio (pull-down/input) |
| GATGATTGTTCTCCCAGCTGATGAATTTGGTGTCTCGAGTAAACAAATTTTCCTAATCTTTCTGTTCAAGCGCCATCTAC | 3.42 RPM ratio (pull-down/input) |
| GATGATTGTTCTCCCAGCTGATGAATTAGACCAGTCGAGTAAACAAATTTTCCTAATCTTTCTGTTCAAGCGCCATCTAC | 0.233 RPM ratio (pull-down/input) |
| GATGATTGTTCTCCCAGCTGATGAATTCCCGCATTCGAGTAAACAAATTTTCCTAATCTTTCTGTTCAAGCGCCATCTAC | 5.9 RPM ratio (pull-down/input) |
| GATGATTGTTCTCCCAGCTGATGAATTGAATGACTCGAGTAAACAAATTTTCCTAATCTTTCTGTTCAAGCGCCATCTAC | 0.545 RPM ratio (pull-down/input) |
| GATGATTGTTCTCCCAGCTGATGAATTTATTCTGTCGAGTAAACAAATTTTCCTAATCTTTCTGTTCAAGCGCCATCTAC | 0.533 RPM ratio (pull-down/input) |
| GATGATTGTTCTCCCAGCTGATGAATTAATTCTGTCGAGTAAACAAATTTTCCTAATCTTTCTGTTCAAGCGCCATCTAC | 0.249 RPM ratio (pull-down/input) |
| GATGATTGTTCTCCCAGCTGATGAATTAGGAGGGTCGAGTAAACAAATTTTCCTAATCTTTCTGTTCAAGCGCCATCTAC | 0.318 RPM ratio (pull-down/input) |
| GATGATTGTTCTCCCAGCTGATGAATTCGCTGCATCGAGTAAACAAATTTTCCTAATCTTTCTGTTCAAGCGCCATCTAC | 1.02 RPM ratio (pull-down/input) |
| GATGATTGTTCTCCCAGCTGATGAATTTTTAGCCTCGAGTAAACAAATTTTCCTAATCTTTCTGTTCAAGCGCCATCTAC | 0.414 RPM ratio (pull-down/input) |
| GATGATTGTTCTCCCAGCTGATGAATTTGCTTTTTCGAGTAAACAAATTTTCCTAATCTTTCTGTTCAAGCGCCATCTAC | 5.38 RPM ratio (pull-down/input) |
| GATGATTGTTCTCCCAGCTGATGAATTATGTATATCGAGTAAACAAATTTTCCTAATCTTTCTGTTCAAGCGCCATCTAC | 5.96 RPM ratio (pull-down/input) |
| GATGATTGTTCTCCCAGCTGATGAATTTTGACCATCGAGTAAACAAATTTTCCTAATCTTTCTGTTCAAGCGCCATCTAC | 0.551 RPM ratio (pull-down/input) |
| GATGATTGTTCTCCCAGCTGATGAATTTGTTTACTCGAGTAAACAAATTTTCCTAATCTTTCTGTTCAAGCGCCATCTAC | 6.49 RPM ratio (pull-down/input) |
| GATGATTGTTCTCCCAGCTGATGAATTCCGGGTGTCGAGTAAACAAATTTTCCTAATCTTTCTGTTCAAGCGCCATCTAC | 0.669 RPM ratio (pull-down/input) |
| GATGATTGTTCTCCCAGCTGATGAATTATTTGTTTCGAGTAAACAAATTTTCCTAATCTTTCTGTTCAAGCGCCATCTAC | 4.2 RPM ratio (pull-down/input) |
| GATGATTGTTCTCCCAGCTGATGAATTAGTAAATTCGAGTAAACAAATTTTCCTAATCTTTCTGTTCAAGCGCCATCTAC | 0.68 RPM ratio (pull-down/input) |

| Sequence | binding signal |
| --- | --- |
| GATGATTGTTCTCCCAGCTGATGAATTGTGTTGGTCGAGTAAACAAATTTTCCTAATCTTTCTGTTCAAGCGCCATCTAC | 6.68 RPM ratio (pull-down/input) |
| GATGATTGTTCTCCCAGCTGATGAATTGTATTTGTCGAGTAAACAAATTTTCCTAATCTTTCTGTTCAAGCGCCATCTAC | 6.43 RPM ratio (pull-down/input) |
| GATGATTGTTCTCCCAGCTGATGAATTATCAAACTCGAGTAAACAAATTTTCCTAATCTTTCTGTTCAAGCGCCATCTAC | 0.363 RPM ratio (pull-down/input) |
| GATGATTGTTCTCCCAGCTGATGAATTGGAACCGTCGAGTAAACAAATTTTCCTAATCTTTCTGTTCAAGCGCCATCTAC | 0.224 RPM ratio (pull-down/input) |
| GATGATTGTTCTCCCAGCTGATGAATTGCGTTTTTCGAGTAAACAAATTTTCCTAATCTTTCTGTTCAAGCGCCATCTAC | 2.11 RPM ratio (pull-down/input) |
| GATGATTGTTCTCCCAGCTGATGAATTTCTGCTGTCGAGTAAACAAATTTTCCTAATCTTTCTGTTCAAGCGCCATCTAC | 0.378 RPM ratio (pull-down/input) |
| GATGATTGTTCTCCCAGCTGATGAATTTGTTTTCTCGAGTAAACAAATTTTCCTAATCTTTCTGTTCAAGCGCCATCTAC | 7.21 RPM ratio (pull-down/input) |
| GATGATTGTTCTCCCAGCTGATGAATTAAGGGCCTCGAGTAAACAAATTTTCCTAATCTTTCTGTTCAAGCGCCATCTAC | 0.451 RPM ratio (pull-down/input) |
| GATGATTGTTCTCCCAGCTGATGAATTTTGTCATTCGAGTAAACAAATTTTCCTAATCTTTCTGTTCAAGCGCCATCTAC | 4.89 RPM ratio (pull-down/input) |
| GATGATTGTTCTCCCAGCTGATGAATTATATGCCTCGAGTAAACAAATTTTCCTAATCTTTCTGTTCAAGCGCCATCTAC | 0.913 RPM ratio (pull-down/input) |
| GATGATTGTTCTCCCAGCTGATGAATTCGAGTTTTCGAGTAAACAAATTTTCCTAATCTTTCTGTTCAAGCGCCATCTAC | 0.651 RPM ratio (pull-down/input) |
| GATGATTGTTCTCCCAGCTGATGAATTGCTCCAATCGAGTAAACAAATTTTCCTAATCTTTCTGTTCAAGCGCCATCTAC | 0.467 RPM ratio (pull-down/input) |
| GATGATTGTTCTCCCAGCTGATGAATTAAGCAGCTCGAGTAAACAAATTTTCCTAATCTTTCTGTTCAAGCGCCATCTAC | 1.33 RPM ratio (pull-down/input) |
| GATGATTGTTCTCCCAGCTGATGAATTAGTTACATCGAGTAAACAAATTTTCCTAATCTTTCTGTTCAAGCGCCATCTAC | 0.891 RPM ratio (pull-down/input) |
| GATGATTGTTCTCCCAGCTGATGAATTGACTCTCTCGAGTAAACAAATTTTCCTAATCTTTCTGTTCAAGCGCCATCTAC | 0.425 RPM ratio (pull-down/input) |
| GATGATTGTTCTCCCAGCTGATGAATTCCCCATGTCGAGTAAACAAATTTTCCTAATCTTTCTGTTCAAGCGCCATCTAC | 0.259 RPM ratio (pull-down/input) |
| GATGATTGTTCTCCCAGCTGATGAATTTTGTATCTCGAGTAAACAAATTTTCCTAATCTTTCTGTTCAAGCGCCATCTAC | 5.89 RPM ratio (pull-down/input) |
| GATGATTGTTCTCCCAGCTGATGAATTTATCGAATCGAGTAAACAAATTTTCCTAATCTTTCTGTTCAAGCGCCATCTAC | 0.374 RPM ratio (pull-down/input) |
| GATGATTGTTCTCCCAGCTGATGAATTGTATATCTCGAGTAAACAAATTTTCCTAATCTTTCTGTTCAAGCGCCATCTAC | 3.03 RPM ratio (pull-down/input) |
| GATGATTGTTCTCCCAGCTGATGAATTTTTAGGATCGAGTAAACAAATTTTCCTAATCTTTCTGTTCAAGCGCCATCTAC | 0.222 RPM ratio (pull-down/input) |

From publication PMC12820563, “FoxP3 forms a head-to-head dimer in vivo and stabilizes its multimerization on adjacent microsatellites”
